Compound activity deposited in PubChem by several laboratories.
An excerpt weighted towards active compounds, which were near 2.8% of everything screened.
LMP1 NFkB inh – inhibitors of Epstein-Barr LMP1-induced NF-kappaB reporter; AID 504558; actives 0.69% (n = 350,000); LMP1-induced NF-kappaB luciferase reporter cells, luminescence; inhibition, % at 12.5 µM; in the data active means inhibition above about 41%;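 further: 0% = neutral control wells and 100% = reference inhibitor control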
TRPM1 prom inh – inhibitors of MITF-driven TRPM1 promoter in melanoma cells. inhibition, % at 12.5 µM. SK-MEL-5 TRPM1 promoter luciferase, 24 h. actives 0.83% (n = 330,000);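 active means mean inhibition across replicates of 60% or more, whatever share of single replicates reaches that level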
Shn3 inh set2 – reduces Shn3 3'UTR luciferase signal in osteoblasts; Clone20 osteoblast Shn3 3'UTR firefly luciferase, 24 h; inhibition, % at 12.5 µM; actives 0.52% (n = 360,000); AID 588674;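 active means mean inhibition of at least 75% with every replicate also reaching 75%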;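 further: 0% = median of neutral control wells and 100% = pilot-screen positive control compound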
Peg3 prom inh – inhibitors of Peg3 promoter | inhibition, % at 20 µM | actives 1.7% (n = 360,000) | HeLa PEG-Prom luciferase reporter, luminescence, overnight;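 active means inhibition of at least 50% at 20 µM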
HIF-2a inh – inhibitors of HIF-2a | inhibition, % at 18.8 µM | AID 624352 | 786-0 RCC cells HIF-2a reporter, luciferase luminescence, overnight | actives 0.72% (n = 360,000);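 active means inhibition of the luminescence signal of 40% or more relative to plate controls, in a single-dose primary screen at 18.75 µM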
PAX8 inh HTS – lowers PAX8-driven luciferase in RMG-I cells | actives 1.2% (n = 360,000) | inhibition, % at 12.6 µM | RMG-I TPO-luciferase reporter, SteadyGlo, 24 h;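 active means mean replicate inhibition at least 60% with every replicate also reaching 60%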;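 further: luciferase light reporting Pax8 driven TPO promoter activity; plate controls were median of neutral control wells for no effect and mitoxantrone controls for full effect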
* marks the source's active call; other numbers are inactive results; . = no result shown.

SMILES | LMP1 NFkB inh | TRPM1 prom inh | Shn3 inh set2 | Peg3 prom inh | HIF-2a inh | PAX8 inh HTS
CC(C)NC(=O)Nc1cccc2c1O[C@H](CN(C)C(=O)NC1CCCCC1)[C@@H](C)CN([C@@H](C)CO)C2=O | . | . | . | . | . | -19
COc1ccc(CNCCC(c2ccc(OC(C)C)cc2)c2ccccc2OC)cc1 (centres undefined) | 16 | 44 | 96* | 113* | 28 | 68*
O=C(C[C@@H]1CC[C@@H](NS(=O)(=O)c2ccccc2)[C@H](CO)O1)N1CCC(Cc2ccccc2)CC1 | . | . | . | . | . | 15
O=C(NC(c1ccc(F)cc1)c1ccc2ccccc2n1)C1CCN(CCOc2ccc(Cl)cc2)CC1 (centres undefined) | . | . | 2 | 96* | -11 | 57
C[C@H](CO)N1C[C@H](C)[C@@H](CN(C)S(=O)(=O)c2ccc(F)cc2)OCCCC[C@H](C)Oc2ccc(NS(=O)(=O)c3ccc(Cl)cc3)cc2C1=O | . | . | . | . | . | 90*
O=C(Nc1ccc2c(c1)OCCO2)c1ccccn1 | 48* | 33 | 29 | 42 | -70 | 20
C[C@@H]1CN([C@@H](C)CO)S(=O)(=O)c2ccc(C#Cc3ccncc3)cc2O[C@@H]1CN(C)C(=O)Nc1ccc2c(c1)OCO2 | . | . | . | . | . | -21
COc1ccc(N2C(=O)C(=O)/C(=C(/O)c3ccc(C)cc3)C2c2cccnc2)cc1 (centres undefined) | 44* | -7 | -29 | -11 | -36 | 12
Cc1ccc(NC(=O)CCN2CCN(CCO)CC2)cc1 | 5 | -2 | -2 | 16 | 8 | 11
CCOc1ncccc1C(=O)N1CCN(c2cccc(C)c2C)CC1 | 4 | 12 | 25 | 7 | 29 | 63*
Cc1noc(C)c1NC(=O)N(C)C[C@@H]1Oc2c(NC(=O)C3CCOCC3)cccc2C(=O)N([C@@H](C)CO)C[C@H]1C | . | . | . | . | . | -4
C[C@H]1CN([C@@H](C)CO)C(=O)c2cccc(NS(C)(=O)=O)c2O[C@@H]1CN(C)Cc1ccc(Cl)c(Cl)c1 | . | . | . | . | . | 1
COc1ccc(S(=O)(=O)Nc2ccc3c(c2)C(=O)N([C@@H](C)CO)C[C@@H](C)[C@@H](CN(C)S(=O)(=O)c2ccc(F)cc2)OCCCC[C@H](C)O3)cc1 | . | . | . | . | . | -11
C[C@@H]1CN([C@@H](C)CO)C(=O)c2cc(NC(=O)Nc3ccc4c(c3)OCO4)ccc2O[C@@H]1CN(C)C(=O)Nc1ccc(C(F)(F)F)cc1 | . | . | . | . | . | 77*
COc1cccc(/C=C2\SC(=S)N(CCC(=O)N3CCCCC3CCO)C2=O)c1 (centres undefined) | 3 | -5 | -53 | 43 | 31 | 70*
COc1ccc(-c2ccc3c(c2)[C@@H]2[C@@H](CCN2C(=O)NC2CCCCC2)[C@H](CO)N3C)cc1 | . | . | . | . | . | 82*
C[C@@H]1CCCCO[C@@H](CN(C)S(=O)(=O)c2ccc(F)cc2)[C@@H](C)CN([C@@H](C)CO)C(=O)c2cc(NS(=O)(=O)c3ccc(Cl)cc3)ccc2O1 | . | . | . | . | . | 43
C[C@@H]1CN([C@H](C)CO)C(=O)c2cc(NC(=O)Nc3ccccc3)ccc2O[C@@H](C)CCCCO[C@@H]1CN(C)CC1CCCCC1 | . | . | . | . | . | 97*
CC(C)C(=O)Nc1ccc2c(c1)C(=O)N(C)[C@@H]1CC[C@@H](CC(=O)N[C@H](C)c3ccccc3)O[C@@H]1CO2 | . | . | . | . | . | -20
O=C(Nc1ccccc1)N1CCCCN2[C@@H](CO)[C@H](c3ccc(C#CC4CC4)cc3)[C@@H]2C1 | . | . | . | . | . | -10
COc1ccc(S(=O)(=O)Nc2ccc3c(c2)C(=O)N([C@H](C)CO)C[C@@H](C)[C@H](CN(C)S(=O)(=O)c2ccc(C)cc2)OCCCC[C@@H](C)O3)cc1 | . | . | . | . | . | 67*
Clc1ccc(-c2cn3nc4c(nc3n2)CCCC4)cc1 | 50* | 26 | 14 | -91 | -116 | .
C[C@@H]1CN([C@@H](C)CO)C(=O)Cc2cc(NC(=O)CCCN(C)C)ccc2O[C@H]1CN(C)CC1CCCCC1 | . | . | . | . | . | -5
Cn1cc(C(=O)CCl)c2ccccc21 | -2 | 83* | 14 | 50* | 9 | 12
COc1cccc(/C=N/Nc2ccc(S(=O)(=O)O)cc2)c1O | -15 | -2 | -1 | 11 | 18 | .
CCc1ccc(-c2cc(C)no2)cc1S(=O)(=O)NCCN1CCC(C)CC1 | -3 | -4 | 8 | 1 | 2 | 7
CCCCCCCC(=O)Nc1ccc(C(=O)N/N=C/c2cccc([N+](=O)[O-])c2)cc1 | -58 | 72* | 39 | 101* | 8 | 18
CCOC(=O)c1ccc(NC(=O)COc2ccccc2CNCCc2ccccc2)cc1 | -55 | -2 | 0 | 98* | -8 | 8
